# Assay outcomes: PubChem, National Center for Advancing Translational Sciences (NCATS)
# D2 antagonist – D2 dopamine receptor (human) antagonism. HEK293 TREx D2 cells, calcium flux, dopamine EC80. inhibition, % at 10 µM. P14416. 2% of 340,000 active. AID 485344; in the data active = inhibition above about 30%; inactive = below that, where a call was filed; note: 0% is about no effect
# Target sequence (P14416 whole entry, looked up): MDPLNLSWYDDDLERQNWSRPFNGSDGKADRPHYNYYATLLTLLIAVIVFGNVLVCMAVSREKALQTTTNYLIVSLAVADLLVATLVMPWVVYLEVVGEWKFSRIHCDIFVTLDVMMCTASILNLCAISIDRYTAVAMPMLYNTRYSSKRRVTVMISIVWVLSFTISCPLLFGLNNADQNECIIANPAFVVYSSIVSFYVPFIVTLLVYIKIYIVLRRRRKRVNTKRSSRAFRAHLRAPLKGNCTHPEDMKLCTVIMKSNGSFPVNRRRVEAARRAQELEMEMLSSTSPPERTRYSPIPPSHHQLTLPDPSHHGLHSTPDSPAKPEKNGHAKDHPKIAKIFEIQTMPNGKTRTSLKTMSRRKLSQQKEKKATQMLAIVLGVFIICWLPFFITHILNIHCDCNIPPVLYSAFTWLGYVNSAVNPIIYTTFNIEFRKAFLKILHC
#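 Compounds are added to dye-loaded, induced HEK293 T-REx cells coupled to calcium release via D2; after a 3 min kinetic read an EC80 dopamine stimulus is given and fluorescence is recorded for 3 more min.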
# D2 ag-1 – D2 dopamine receptor (human) agonism. P14416. HEK293 T-REx D2 cells, calcium flux agonist mode. activation, % at 2 µM. 0.53% of 340,000 active. AID 485358;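 active = activation over 3 SD above normal in the single-dose calcium agonist read, cut at about 30% in these data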; note: 0% is about no effect
#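 Tetracycline-induced HEK293 T-REx cells with force-coupled D2 receptor, plated overnight at 30 C, loaded with no-wash calcium dye. After a 10 s baseline, compound was pin-added and calcium flux read kinetically for 180 s; calcium rises flagged agonists.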
# D2 PAM-1 – human D2 receptor positive allosteric modulation; P14416; DiscoveRx D2 beta-arrestin cells, luminescence, 90 min; 100% = 57 uM dopamine signal; potentiation, % (concentration not given with the values); 0.23% of 360,000 active; AID 624464; in the data active = potentiation above about 50%
#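 PathHunter D2 cells, attached overnight at 37 deg C, received compound in DMSO plus dopamine at EC20 (50 nM final) for 90 min at 37 deg C. Beta-arrestin recruitment was read as luminescence after 1 h with detection reagent at ambient temperature.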
# D2 PAM-2 – D2 dopamine receptor (human) potentiation. HEK293 T-REx D2, calcium flux, EC20 dopamine potentiation. potentiation, % at 10 µM. 0.34% of 340,000 active. AID 485347;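 active = potentiation over 3 SD above the plate norm, cut at about 30% in these data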; note: 0% is about no effect
#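 Tetracycline-induced Hek293 Trex D2 cells, force-coupled to calcium, loaded with no-wash calcium dye. Compound added with 180 s kinetic read for agonism, then EC20 dopamine and a further 180 s read for potentiation.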
# D2 ag-2 – activates the human D2 dopamine receptor. P14416. DiscoveRx PathHunter D2 beta-arrestin, luminescence, 90 min; 100% = 57 uM dopamine signal. activation, % (test concentration not listed). 0.084% of 360,000 active. AID 624465; in the data active = activation above about 40%
#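 DiscoveRx PathHunter D2 beta-arrestin cells (2,100/well) attached overnight, then compound-stimulated 90 min at 37 C in HBSS/10 mM HEPES/0.1% Tween-20 buffer; beta-galactosidase complementation read by luminescence after 1 h at ambient temperature. Dopamine 57 uM final (EC100) as control.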
# The depositor's hits bear a star; ? = inconclusive; · = no result shown. A selection: hits, their analogues and other compounds. The true share with any hit is near 2.4%.
SMILES,D2 antagonist,D2 ag-1,D2 PAM-1,D2 PAM-2,D2 ag-2
Oc1cc2c(cc1O)[C@H]1c3ccccc3CN[C@@H]1CC2,92.2*,84.0*,·,-24.7,·
CN1CCc2cccc(Cl)c2CC1,52.6*,0.8,-31.9,-18.5,-0.8
COc1ccccc1CN1CCN(Cc2ccc(Cl)cc2)CC1,76.4*,0.6,-23.5,-24.1,-1.4
COC(=O)C1=C(c2ccc(C(C)=O)cc2)C[C@@H]2CC[C@H]1N2C(=O)NC(C)C,52.2*,-0.1,-3.1,-5.9,1.1
COc1ccc(C[C@@H]2c3cc(O)c(OC)cc3CCN2C)cc1O,51.9*,0.1,-26.4,-17.7,-1.2
Cc1ccc(C2SCC(=O)Nc3c2c(=O)[nH]n3C2CCOC(C)(C)C2)cc1 (stereo not drawn),37.0*,-0.7,-21.3,3.4,-2.6
CCOc1ccc(CN(CCc2ccc3c(c2)OCO3)Cc2cccc(C)c2)cc1,·,·,·,-22.8,·
COc1ccc(CN2CCN(Cc3ccccc3OC)CC2)cc1,-4.6,-0.5,-22.3,0.7,-2.9
CSCCC(c1nnnn1-c1ccc2c(c1)OCCO2)N1CCC(n2c(=O)[nH]c3ccccc32)CC1 (stereo not drawn),·,·,65.0*,·,3.7
CCOc1ccc(CN(CCc2ccc3c(c2)OCO3)Cc2cccc(Br)c2)cc1,·,·,·,1.0,·
CC(/C=C(\C)Nc1ccccc1)=Nc1ccccc1,-3.7,-1.0,9.3,36.8*,-4.1
O=c1c2ccccc2nc(/C=C/c2cccc3ccccc23)n1-c1ccccc1Cl,·,·,·,-3.4,·
C[n+]1c(-c2ccccc2)c2cc(N)ccc2c2ccc(N)cc21,-11.2,5.4,24.9,-6.3,7.3
Brc1cc2c(cc1CN1CCN(c3ccccc3)CC1)OCCO2,-1.3,13.1,0.5,-22.9,-4.0
CCOC(=O)CC1=C(C(=O)OCC)C2(C(=O)Nc3ccccc32)C(C#N)=C(N)O1 (stereo not drawn),10.1,-0.5,75.2*,-6.0,11.9
CCCn1cc2c3c(cccc31)C1CC(C)CN(C)C1C2 (stereo not drawn),86.6*,38.9*,·,-28.7,·
CC(C)Oc1ccc(CCN)cc1Cl,7.8,1.1,-14.1,-6.2,0.7
COc1ccc(OCC(=O)N2CCN(Cc3cc(=O)n4nc(-c5ccccc5C)sc4n3)CC2)cc1,·,-0.1,·,14.9,·
Cc1cc(O)c(CN2CCN(c3ccccc3)CC2)cc1C,49.3*,6.2,-30.6,-34.0,-1.9
Cc1cccc(NC2=NCCCS2)c1C,38.4*,0.5,-6.0,-9.9,1.9
CCC12CN3CC(CC)(CN(C1)C3c1c(C)[nH]c(=O)[nH]c1=O)C2=O (stereo not drawn),·,0.3,·,5.0,·
CN(C)C1(CNC(=O)Nc2ccc(Cl)c(Cl)c2)CCCCC1,54.3*,2.6,-15.2,-33.8,-2.0
CCOc1ccc(CN(CCc2ccc3c(c2)OCO3)Cc2cccc(OC)c2)cc1,·,·,·,-26.7,·
Oc1cc2c(cc1CN1CCN(c3ccc(F)cc3)CC1)OCO2,57.8*,0.8,-23.2,-20.7,-0.8
O=c1[nH]c2ccccc2n1C1CCN(C(CCc2ccccc2)c2nnnn2-c2ccc3c(c2)OCCO3)CC1 (stereo not drawn),·,·,58.1*,·,11.3
SMILES,D2 antagonist,D2 ag-1,D2 PAM-1,D2 PAM-2,D2 ag-2
Cc1cccc(N2CCN(CCc3ccccc3)CC2)c1C,-17.5,-0.6,-25.6,10.5,-8.5
COc1cccc(C(c2nnnn2-c2ccc3c(c2)OCCO3)N2CCC(n3c(=O)[nH]c4ccccc43)CC2)c1OC (stereo not drawn),·,·,?,·,3.7
COC(=O)C1=C(c2ccccc2OCc2ccccc2)C[C@@H]2CC[C@H]1N2C(=O)NCc1cccc(F)c1,-12.3,0.4,-12.3,0.9,-3.2
CC(C)(C)C(=O)OC[N+](C)(C)CCOC(=O)C(O)(c1ccccc1)C1CCCC1 (stereo not drawn),19.4,-0.3,-15.4,-7.8,10.6
COc1ccc(C(C)=O)cc1CN1CC=C(c2ccccc2)CC1,78.1*,3.4,-10.3,-27.1,-1.4
Cc1ccccc1-n1nc(C)c2c1NC(=O)CSC2c1ccccc1C(F)(F)F (stereo not drawn),·,-1.3,·,-0.6,·
C[C@]12CCC3C(CC[C@H]4C[C@@H](O)CC[C@]34C)[C@H]1CC[C@H]2O (stereo partly drawn),·,·,-0.2,·,1.9
COc1ccc2c(c1)C1OCCNC1CC2 (stereo not drawn),·,·,-11.0,·,1.0
O=c1[nH]c2ccccc2n1C1CCN(C(c2ccccc2OC(F)(F)F)c2nnnn2-c2ccc3c(c2)OCCO3)CC1 (stereo not drawn),·,·,61.2*,·,10.0
Cc1ccccc1NC1=NCCCS1,-21.8,0.5,-11.0,5.7,-0.5
CSc1ccccc1C(=O)C1CCCN(Cc2ccn[nH]2)C1 (stereo not drawn),48.4*,21.9,-3.2,-20.0,-1.2
CC1CCN(CC#CCOc2ccc(Cl)cc2)CC1,86.3*,0.6,-2.1,-24.4,-2.3
Cc1cc(C)cc(N2C(=O)NC(=O)/C(=C\c3cccn3-c3ccccc3)C2=O)c1,-6.3,4.3,-1.5,19.1,-3.0
Cc1ccc(-c2nn3c(=O)cc(CN4CCN(C(=O)COc5ccc(C)c(C)c5)CC4)nc3s2)cc1,·,-0.2,·,11.7,·
O=c1[nH]c2ccccc2n1C1CCN(C(c2ccnc3ccccc23)c2nnnn2-c2ccc3c(c2)OCCO3)CC1 (stereo not drawn),·,·,50.4*,·,?
CC(C)c1ccc(NC(=O)CN2C(=O)CN=C(c3ccccc3)c3ccccc32)cc1,·,0.4,·,1.7,·
COc1cc2occc2c2oc(=O)ccc12,32.6*,-0.9,-23.5,-1.3,0.0
C[C@H](NC(=O)CCC(=O)N1C[C@H]2C[C@H](C1)c1cccc(=O)n1C2)c1ccccc1,16.9,0.3,4.8,-6.2,1.9
COc1ccc(-c2nc(CN3C(=O)CN=C(c4ccccc4)c4ccccc43)c(C)o2)cc1,·,·,·,-2.7,·
Cc1ccc(-n2c(/C=C/c3cc(Br)cs3)nc3ccccc3c2=O)cc1,·,0.6,·,4.6,·
COc1ccc2c(CN3CC=C(c4ccccc4)CC3)cc(=O)oc2c1,1.6,0.3,-21.1,-5.2,-1.7
OC1(c2ccc(F)cc2)CCNC1 (stereo not drawn),86.3*,-0.4,-8.4,-6.5,-4.1
CC(CCN1CC1)=NNC(=O)Nc1cccc2ccccc12,·,·,-25.7,·,-2.8
Cc1ccc(CN2C3CCCC2CC(NC(=S)NCc2ccccc2)C3)cc1 (stereo not drawn),104.4*,1.0,-1.7,-29.7,-1.3
O=C1c2ccccc2C(=O)N1Cc1nc2ccccc2c(=O)n1-c1ccccn1,31.2*,0.5,1.6,5.3,1.9
COc1ccccc1N1CCN(Cc2ccc(SC)cc2)CC1,78.8*,-1.1,-81.7,-21.4,-3.2
CCCCCCN1CCN(c2ccc(Cl)cc2)CC1,50.9*,0.1,-23.0,-27.1,4.6
O=c1[nH]cnc2nc(-c3ccc(N(CCCl)CCCl)cc3)[nH]c12,·,·,-0.1,·,6.1
